Records with an inconclusive call do not appear. Activity calls are given as the source filed them. The call rests on the fitted dose curve; in most records, active means well fitted inhibition curve with a large enough effect; inconclusive means small, poorly fitted or top-dose-only effect; inactive means flat fitted curve, though single readings scatter. Starred links: 1 amine or outer side, 2 acyl side, 3 side chain; linkers in the order of their positions; H or OH if unused. Positions of bridges follow the written chain, without caps; N, C: chain ends. Non-standard residues stand in square brackets, D forms with d. Residues, ends and D or L forms follow the SMILES beside them. Chains are numbered I, II in the order given. Actinocin(9to1) = Cc1c2oc3c(C)ccc(C(=O)[*:1])c3nc-2c(C(=O)[*:2])c(N)c1=O; NMeV = CN[CH](C(=O)O)C(C)C; Sar = CNCC(=O)O

From PubChem BioAssay (NCATS) come the findings set out here.
On the % scale 0 is the no-effect control and ±100 the full control effect; potency means the concentration at half of the fitted maximal effect.

The test concerns HEK293. Kind of test: Cytotoxic Profiling of Annotated Libraries Using Quantitative High-Throughput Screening (AID 1296008). Further: nearly all actives have a fitted effect of over 60% in size. Conditions: Five cell lines viability, CellTiter-Glo ATP luminescence, 48-72 h; max response: hits give low values. In a few lines:
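Cells exposed to compounds for 48 or 72 hr at 37 degrees Celsius. Viability read as ATP-coupled luminescence with CellTiter-Glo after 10 min at room temperature.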
With `COc1cc([C@@H]2c3cc4c(cc3[C@@H](O[C@@H]3O[C@@H]5CO[C@@H](c6cccs6)O[C@@H]5[C@H](O)[C@@H]3O)[C@H]3COC(=O)[C@H]23)OCO4)cc(OC)c1O`, the Potency was 0.148 µM (active).
Take `C=CCNC1=C2C[C@@H](C)C[C@H](OC)[C@@H](O)[C@@H](C)C=C(C)[C@H](OC(N)=O)[C@@H](OC)C=CC=C(C)C(=O)NC(=CC1=O)C2=O`: the Potency is 0.935 µM (active).
For `CCOC(=O)N1CCN([N+]([O-])=NOc2ccc([N+](=O)[O-])cc2[N+](=O)[O-])CC1`, the Potency is 3.72 µM (active).
As to `COc1cccc2c1C(=O)c1c(O)c3c(c(O)c1C2=O)C[C@@](O)(C(C)=O)C[C@H]3O[C@H]1C[C@H](N)[C@H](O)[C@H](C)O1`, the Potency is 0.0662 µM (active).
As to `C=CC1=C(C(=O)O)N2C(=O)[C@@H](NC(=O)C(=NO)c3csc(N)n3)[C@H]2SC1`, the max response was 0.682% (inactive).
As for `O=C(O)CCCCCC(=O)NN=C1CCCC1`, the outcome was inactive.
Consider `Cc1ncc(-c2ccnc(Nc3ccc(S(C)(=O)=O)cc3)n2)n1C(C)C`, for which the Potency is 4.61 µM (active).
Consider `CC[C@H]1OC(=O)[C@H](C)[C@@H](O[C@H]2C[C@@](C)(OC)[C@@H](O)[C@H](C)O2)[C@H](C)[C@@H](O[C@@H]2O[C@H](C)C[C@H](N(C)C)[C@@H]2O)[C@](C)(OC)C[C@@H](C)C(=O)[C@H](C)[C@@H](O)[C@]1(C)O`, for which the max response is -15.9% (inactive).
`C=C(C)[C@@H]1CC[C@]2(C(=O)O)CC[C@]3(C)[C@H](CC[C@@H]4[C@@]5(C)CC[C@H](O)C(C)(C)[C@@H]5CC[C@]43C)[C@@H]12`: the max response is -13.5% (inactive).
In the case of `O=C(C=CC#Cc1cccc(NS(=O)(=O)c2ccccc2)c1)NO`, the Potency was 8.33 µM (active).
As for `COC(=O)[C@H](CCCN=C(N)N)NS(=O)(=O)c1ccc(C)cc1`, the outcome was inactive.
With `Cc1c2oc3c(C)ccc(C(=O)NC4C(=O)NC(C(C)C)C(=O)N5CCCC5C(=O)N(C)CC(=O)N(C)C(C(C)C)C(=O)OC4C)c3nc-2c(C(=O)NC2C(=O)NC(C(C)C)C(=O)N3CCCC3C(=O)N(C)CC(=O)N(C)C(C(C)C)C(=O)OC2C)c(N)c1=O` (stereo not given) (I: TVP[Sar][NMeV] / II: TVP[Sar][NMeV]; ester I:1-I:C, II:1-II:C; linker I:N-II:N via Actinocin(9to1); configuration not given here), the max response is -93.3% (inactive).
The same measure, in the same setting: the value for `CC(=O)OC[C@@H]1O[C@@H](n2ccc(=O)[nH]c2=O)[C@H](OC(C)=O)[C@H]1OC(C)=O` was -0.274% (inactive).
In the case of `NC(=O)Nc1cc(-c2ccc(CN3CCOCC3)cc2)sc1C(N)=O`, the Potency was 5.26 µM (active).
Consider `CC(=O)OCC(=O)[C@@]12N=C(C)O[C@H]1C[C@H]1[C@@H]3CCC4=CC(=O)C=C[C@]4(C)[C@@H]3[C@@H](O)C[C@@]12C`, for which the max response was -6.3% (inactive).
